# “And” between values parts separate entries of the source, which are not always exact repeats. Identical values can stand only once. The source made the active and inactive calls. Unless noted, how the calls were made is not given here.
# Experiments:
# [1] = kinase inhibitors against Plasmodium liver-stage infection, cell-based, known kinase inhibitor set, luminescence, hepatoma host viability (AID 624392); conditions: Plasmodium liver stage in hepatoma cells, luciferase luminescence, concentration not given here; liver cell % of control: measured here: host liver cell viability; parasite % of control: stronger effect = lower value;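 further: infected cells incubated roughly two days before readout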
# [2] = modulators of glucocorticoid suppression of NF-kB, cell-based, luciferase, IL-1B stimulus, dexamethasone (AID 624486); conditions: NF-kB luciferase reporter, IL-1B + dexamethasone, luminescence; percent of negative control (+Dex): actives lie on both sides, concentration not given here; z-score: measured here: IL-1B alone, no Dex;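 on percent of negative control (+Dex): 100% = mean signal of vehicle control wells on the plate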
# [3] = kinase inhibitors altering Pseudomonas killing of worms, whole organism (AID 651566);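 further: tested at 14 µM; sign flipped so higher z means a lower ratio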; conditions: C. elegans killed by P. aeruginosa, survival ratio
# [4] = activators of macrophage pro-inflammatory response, cell-based, murine, luminescence (AID 652131); conditions: murine macrophage pro-inflammatory reporter, stronger effect = higher value
# [5] = target: Cellular tumor antigen p53 (Homo sapiens) (UniProt P04637); assay: kinase inhibitors altering GFP-p53 stability in HPV16-positive cells, imaging, known kinase inhibitor set, EGFP/DsRed ratio (AID 1053116); conditions: stronger effect = higher value; EGFP object count: measured here: GFP-p53 positive objects count;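 further: cells exposed to compounds for 24 h at 37 °C before reading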
# [6] = IRF3 reporter activation in THP-1 macrophages, cell-based, PMA-stimulated THP-1, luminescence (AID 1053176); conditions: PMA-differentiated THP-1, IRF3 reporter luminescence; stronger effect = higher value
# [7] = survival rescue of mitochondrial mutant cells in low glucose, primary screen, MELAS cybrids, Rieske KO mouse fibroblasts, CellTiter-Glo (AID 1508586;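 active means mean z-score across replicates of 1.96 or higher in either the MELAS or the Rieske mutant cell line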;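 further: z relative to plate mean and SD of compound and empty wells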)
# [8] = MELAS cybrid survival, CellTiter-Glo 48 h, stronger effect = higher value
# [9] = Rieske KO mouse fibroblast survival, CellTiter-Glo 72 h
# Sequence of Cellular tumor antigen p53 (Homo sapiens) (P04637 whole entry, looked up): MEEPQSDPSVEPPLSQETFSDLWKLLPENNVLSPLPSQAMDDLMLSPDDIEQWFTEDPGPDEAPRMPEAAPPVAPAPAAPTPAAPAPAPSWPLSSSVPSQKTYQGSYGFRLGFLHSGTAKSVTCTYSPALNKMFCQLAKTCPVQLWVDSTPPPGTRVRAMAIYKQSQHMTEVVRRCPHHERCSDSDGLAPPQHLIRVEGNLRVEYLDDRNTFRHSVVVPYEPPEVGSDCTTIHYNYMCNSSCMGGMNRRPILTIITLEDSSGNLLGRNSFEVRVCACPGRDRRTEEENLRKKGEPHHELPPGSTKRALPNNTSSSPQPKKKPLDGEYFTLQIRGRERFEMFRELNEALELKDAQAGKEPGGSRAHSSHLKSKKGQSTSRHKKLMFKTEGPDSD
compound,measurement,setting,value
COc1c(C(N)=O)cc(-c2ccc(Cl)cc2)cc1-c1ccc(S(N)(=O)=O)cc1,liver cell % of control,[1],100%
same,parasite % of control,[1],180% (inactive)
same,percent of negative control (+Dex),[2],90.5% (inactive)
same,z-score,[2],0.135
same,z-score,[3],-0.43 (inactive)
same,z-score,[4],0.956 (inactive)
same,EGFP object count,[5],4
same,EGFP/DsRed ratio,[5],0.128 (inactive)
same,fraction signal,[6],-0.003 (inactive)
same,z-score,[7]; [8],0.239 (inactive)
same,z-score,[7]; [9],0.0436
CC(C)c1ccc(Nc2nccc(-c3cnn4ncccc34)n2)cc1,liver cell % of control,[1],146%
same,parasite % of control,[1],13.9% (active)
same,percent of negative control (+Dex),[2],12.5% (active)
same,z-score,[2],-8.57
same,z-score,[3],0.07 (inactive)
same,z-score,[4],-1.83 (inactive)
same,EGFP object count,[5],3.5
same,EGFP/DsRed ratio,[5],0.181 (inactive)
same,fraction signal,[6],-0.005 (inactive)
same,z-score,[7]; [8],0.723 (inactive)
same,z-score,[7]; [9],-0.0455
CCn1c(-c2nonc2N)nc2ccccc21,liver cell % of control,[1],97.5%
same,parasite % of control,[1],113% (inactive)
same,percent of negative control (+Dex),[2],80% (inactive)
same,z-score,[2],-0.405
same,z-score,[3],0.585 (inactive)
same,z-score,[4],0.013 (inactive)
same,EGFP object count,[5],3
same,EGFP/DsRed ratio,[5],0.0652 (inactive)
same,fraction signal,[6],-0.0025 (inactive)
same,z-score,[7]; [8],-0.294 (inactive)
same,z-score,[7]; [9],-0.443
CCn1c(-c2nonc2N)nc2c(C#CC(C)(C)O)nc(OC[C@@H](N)c3ccccc3)cc21,liver cell % of control,[1],87.1%
same,parasite % of control,[1],48.7% (inactive)
same,percent of negative control (+Dex),[2],108% (inactive)
same,z-score,[2],3.72
same,z-score,[3],0.96 (inactive)
same,z-score,[4],-1.1 (inactive)
same,EGFP object count,[5],19.5
same,EGFP/DsRed ratio,[5],0.658 (inactive)
same,fraction signal,[6],-0.0095 (inactive)
same,z-score,[7]; [8],-0.774 (inactive)
same,z-score,[7]; [9],0.238
O=C(O[C@H]1CN[C@H](C#Cc2cc3ncnc(Nc4ccc5c(ccn5Cc5cc(F)ccc5F)c4)c3s2)C1)N1CCOCC1,liver cell % of control,[1],93.4%
same,parasite % of control,[1],75.1% (inactive)
same,percent of negative control (+Dex),[2],62% (inactive)
same,z-score,[2],-2.06
same,z-score,[3],0.505 (inactive)
same,z-score,[4],2.01 (inactive)
same,EGFP object count,[5],3
same,EGFP/DsRed ratio,[5],0.0606 (inactive)
same,fraction signal,[6],-0.0085 (inactive)
same,z-score,[7]; [8],-0.816 (inactive)
same,z-score,[7]; [9],-0.0743
NS(=O)(=O)c1ccc(N=Cc2c(O)[nH]c3ccc4ncsc4c23)cc1,liver cell % of control,[1],60.5% and 61.1%
same,parasite % of control,[1],165% (inactive) and 378% (inactive)
same,percent of negative control (+Dex),[2],112% (inactive) and 98.5% (inactive)
same,z-score,[2],0.655 and 0.01
same,z-score,[3],0.515 (inactive) and 0.145 (inactive)
same,z-score,[4],-1.62 (inactive) and -1.7 (inactive)
same,EGFP object count,[5],2.5 and 4
same,EGFP/DsRed ratio,[5],0.0629 (inactive) and 0.096 (inactive)
same,fraction signal,[6],-0.009 (inactive) and 0.0005 (inactive)
same,z-score,[7]; [8],-0.336 (inactive) and 1.1 (inactive)
same,z-score,[7]; [9],0.0286 and -0.139
FC(F)(F)c1ccc(-c2nn3ncccc3c2-c2ccnc(Nc3ccc4c(c3)OCCO4)n2)cc1,liver cell % of control,[1],105%
same,parasite % of control,[1],77.8% (inactive)
same,percent of negative control (+Dex),[2],110% (inactive)
same,z-score,[2],0.735
same,z-score,[3],-0.48 (inactive)
same,z-score,[4],0.358 (inactive)
same,EGFP object count,[5],5
same,EGFP/DsRed ratio,[5],0.479 (inactive)
same,fraction signal,[6],0.001 (inactive)
same,z-score,[7]; [8],0.512 (inactive)
same,z-score,[7]; [9],0.23
COc1cc(C)c(NC(=O)CN(C)C)cc1Nc1nc(Nc2cccc(F)c2C(N)=O)c2cc[nH]c2n1,liver cell % of control,[1],63%
same,parasite % of control,[1],550% (inactive)
same,percent of negative control (+Dex),[2],93% (inactive)
same,z-score,[2],-0.195
same,z-score,[3],-0.165 (inactive)
same,z-score,[4],5.12 (inactive)
same,EGFP object count,[5],21
same,EGFP/DsRed ratio,[5],0.493 (inactive)
same,fraction signal,[6],-0.0105 (inactive)
same,z-score,[7]; [8],1.87 (inactive)
same,z-score,[7]; [9],-0.0279
COC(=O)Nc1nc2ccc(Oc3ccc(NC(=O)Nc4cc(C(F)(F)F)ccc4F)cc3)cc2s1,liver cell % of control,[1],100%
same,parasite % of control,[1],360% (inactive)
same,percent of negative control (+Dex),[2],120% (inactive)
same,z-score,[2],-1.24
same,z-score,[3],-0.21 (inactive)
same,z-score,[4],-0.073 (inactive)
same,EGFP object count,[5],18.5
same,EGFP/DsRed ratio,[5],0.414 (inactive)
same,fraction signal,[6],0 (inactive)
same,z-score,[7]; [8],-0.628 (inactive)
same,z-score,[7]; [9],-0.719
Nc1nccc(-c2c(-c3ccc(F)cc3)ncn2C2CCC(O)CC2)n1 (centres undefined),liver cell % of control,[1],93%
same,parasite % of control,[1],24.7% (inactive)
same,percent of negative control (+Dex),[2],110% (inactive)
same,z-score,[2],1.26
same,z-score,[3],0.765 (inactive)
same,z-score,[4],2.25 (inactive)
same,EGFP object count,[5],2
same,EGFP/DsRed ratio,[5],0.124 (inactive)
same,fraction signal,[6],-0.0025 (inactive)
same,z-score,[7]; [8],-1.17 (inactive)
same,z-score,[7]; [9],-0.368
Cc1ccc(C(=O)NC2CCC2)cc1-c1ccc(C(=O)NCC2CC2)cc1,liver cell % of control,[1],104%
same,parasite % of control,[1],116% (inactive)
same,percent of negative control (+Dex),[2],98.5% (inactive)
same,z-score,[2],1.36
same,z-score,[3],0.425 (inactive)
same,z-score,[4],-0.285 (inactive)
same,EGFP object count,[5],2
same,EGFP/DsRed ratio,[5],0.0763 (inactive)
same,fraction signal,[6],-0.002 (inactive)
same,z-score,[7]; [8],-0.173 (inactive)
same,z-score,[7]; [9],-0.404
COc1cc2ncn(-c3cc(OCc4cccs4)c(C(N)=O)s3)c2cc1OC,liver cell % of control,[1],107%
same,parasite % of control,[1],69% (inactive)
same,percent of negative control (+Dex),[2],111% (inactive)
same,z-score,[2],0.28
same,z-score,[3],-0.19 (inactive)
same,z-score,[4],-0.264 (inactive)
same,EGFP object count,[5],3.5
same,EGFP/DsRed ratio,[5],0.163 (inactive)
same,fraction signal,[6],-0.0075 (inactive)
same,z-score,[7]; [8],-0.262 (inactive)
same,z-score,[7]; [9],-0.175
Fc1ccc(-c2ncn(CCCN3CCOCC3)c2-c2ccncc2)cc1,liver cell % of control,[1],110%
same,parasite % of control,[1],145% (inactive)
same,percent of negative control (+Dex),[2],98.5% (inactive)
same,z-score,[2],1.32
same,z-score,[3],0.18 (inactive)
same,z-score,[4],-0.092 (inactive)
same,EGFP object count,[5],4
same,EGFP/DsRed ratio,[5],0.0405 (inactive)
same,fraction signal,[6],-0.0075 (inactive)
same,z-score,[7]; [8],-1.02 (inactive)
same,z-score,[7]; [9],0.219
CCn1c(-c2nonc2N)nc2cnc(Oc3cccc(NC(=O)c4ccc(N(C)C)cc4)c3)cc21,liver cell % of control,[1],88.6%
same,parasite % of control,[1],248% (inactive)
same,percent of negative control (+Dex),[2],96% (inactive)
same,z-score,[2],-0.295
same,z-score,[3],-0.06 (inactive)
same,z-score,[4],1.22 (inactive)
same,EGFP object count,[5],3.5
same,EGFP/DsRed ratio,[5],0.117 (inactive)
same,fraction signal,[6],-0.0105 (inactive)
same,z-score,[7]; [8],0.0951 (inactive)
same,z-score,[7]; [9],0.0229

# — PubChem BioAssay
